Measured values taken from PubChem BioAssay AID1159580 (chemical genetic matrix, 2015).
Screen size: about 5,500 compounds; about 2,000 (36%) were called active. Another 18% or so got no clear call; they are omitted. Cut-off read from the data, not from the text of the source: active = normalized growth mostly below about 0.91 (no sharp cut-off); inconclusive = no clear call, values can overlap the other calls; inactive = mostly above about 0.92. The list shows a part of the results.

Test: chemical genetic growth profiling, strain panel (AID 1159580);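 note: tested at 20 µM; growth read once vehicle control cultures reached saturation at 30 °C; 1 = growth at the plate median or of vehicle wells; lower values mean less growth of the strain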
Conditions: S. cerevisiae deletion strains, growth OD
[1] = locus YAR019C, strain CDC15, hits give low values
[2] = locus YBL105C, strain PKC1, hits give low values
[3] = locus YBR135W, strain CKS1, hits give low values
[4] = locus YBR136W, strain MEC1, hits give low values
[5] = locus YBR160W, strain CDC28, hits give low values
[6] = locus YDL017W, strain CDC7, hits give low values
[7] = locus YDL028C, strain MPS1, hits give low values
[8] = locus YDL101C, strain DUN1, hits give low values
[9] = locus YDL108W, strain KIN28, hits give low values
[10] = locus YDL132W, strain cdc53, hits give low values
[11] = locus YDL214C, strain PRR2, hits give low values
[12] = locus YDR052C, strain DBF4, hits give low values
[13] = locus YDR054C, strain cdc34, hits give low values
[14] = locus YDR226W, strain ADK1, hits give low values
[15] = locus YDR477W, strain SNF1, hits give low values
[16] = locus YER123W, strain YCK3, hits give low values
[17] = locus YER133W, strain GLC7, hits give low values
[18] = locus YFL009W, strain cdc4, hits give low values
[19] = locus YFL029C, strain CAK1, hits give low values
[20] = locus YFR003C, strain YPI1, hits give low values
[21] = locus YFR019W, strain FAB1, hits give low values
[22] = locus YFR028C, strain CDC14, hits give low values
[23] = locus YGR040W, strain KSS1, hits give low values
[24] = locus YGR052W, strain FMP48, hits give low values
[25] = locus YGR092W, strain DBF2, hits give low values
[26] = locus YHR030C, strain SLT2, hits give low values
[27] = locus YHR079C, strain IRE1, hits give low values
[28] = locus YHR082C, strain KSP1, hits give low values
[29] = locus YHR205W, strain SCH9, hits give low values
[30] = locus YIL147C, strain SLN1, hits give low values
[31] = locus YJL095W, strain BCK1, hits give low values
[32] = locus YJL128C, strain PBS2, hits give low values
[33] = locus YJL157C, strain FAR1, hits give low values
[34] = locus YJR016C, strain ILV3, hits give low values
[35] = locus YJR066W, strain TOR1 (second series), hits give low values
[36] = locus YJR066W, strain TOR1, hits give low values
[37] = locus YKL048C, strain ELM1, hits give low values
[38] = locus YKL067W, strain YNK1, hits give low values
[39] = locus YKL101W, strain HSL1, hits give low values
[40] = locus YKL193C, strain SDS22, hits give low values
[41] = locus YKL203C, strain TOR2, hits give low values
[42] = locus YLR113W, strain HOG1, hits give low values
[43] = locus YLR133W, strain CKI1, hits give low values
[44] = locus YLR403W, strain SFP1, hits give low values
[45] = locus YML070W, strain DAK1, hits give low values
[46] = locus YMR001C, strain CDC5, hits give low values
[47] = locus YMR205C, strain PFK2 (second series), hits give low values
[48] = locus YMR277W, strain FCP1, hits give low values
[49] = locus YNL006W, strain LST8, hits give low values
[50] = locus YNL020C, strain ARK1, hits give low values
[51] = locus YNL161W, strain CBK1, hits give low values
[52] = locus YNL183C, strain NPR1, hits give low values
[53] = locus YNL207W, strain RIO2, hits give low values
[54] = locus YNL222W, strain SSU72, hits give low values
[55] = locus YNL307C, strain MCK1 (second series), hits give low values
[56] = locus YOL078W, strain AVO1, hits give low values
[57] = locus YOL136C, strain PFK27, hits give low values
[58] = locus YOR061W, strain CKA2, hits give low values
[59] = locus YOR119C, strain RIO1, hits give low values
[60] = locus YOR231W, strain MKK1, hits give low values
[61] = locus YOR329C, strain SCD5, hits give low values
[62] = locus YPL031C, strain PHO85, hits give low values
[63] = locus YPL153C, strain RAD53, hits give low values
[64] = locus YPL204W, strain HRR25, hits give low values
[65] = locus YPL209C, strain IPL1, hits give low values
[66] = locus YPL256C, strain CLN2, hits give low values
[67] = locus YPR025C, strain CCL1, hits give low values
[68] = locus YPR106W, strain ISR1, hits give low values
[69] = locus YPR111W, strain DBF20, hits give low values
[70] = strain NNK1, hits give low values
[71] = strain TSCII, hits give low values

Measured: normalized growth

Cc1cc(Br)c(O)c(/C=N\NC(=S)NC(C)(C)C)c1
active: [26] 0.752 | [42] 0.782 | [66] 0.838
inactive: [1] 0.98 | [2] 0.987 | [3] 0.971 | [4] 0.981 | [5] 0.978 | [6] 0.972 | [7] 0.972 | [8] 0.993 | [9] 0.969 | [10] 0.984 | [11] 0.922 | [12] 0.982 | [13] 0.98 | [14] 0.965 | [15] 0.91 | [16] 0.894 | [17] 0.879 | [18] 0.981 | [19] 0.973 | [20] 0.976 | [21] 0.959 | [22] 0.975 | [23] 0.893 | [24] 0.883 | [25] 0.823 | [27] 0.872 | [28] 0.97 | [29] 0.942 | [30] 0.981 | [31] 0.875 | [32] 0.952 | [33] 0.911 | [34] 0.99 | [35] 0.839 | [36] 0.899 | [37] 0.973 | [38] 0.934 | [39] 0.914 | [40] 0.98 | [41] 0.914 | [43] 0.917 | [44] 0.857 | [45] 0.917 | [46] 0.975 | [47] 0.944 | [48] 0.98 | [49] 0.98 | [50] 0.903 | [51] 0.975 | [52] 0.848 | [53] 0.976 | [54] 0.988 | [55] 0.893 | [56] 0.982 | [57] 0.947 | [58] 0.91 | [59] 0.967 | [60] 0.874 | [61] 0.988 | [62] 0.876 | [63] 0.906 | [64] 0.884 | [65] 0.981 | [67] 0.975 | [68] 0.987 | [69] 0.985 | [70] 0.982 | [71] 0.984

CC(C)(C)NC(=S)N/N=C\c1cc(Br)c(O)c(Br)c1
active: [26] 0.768
inactive: [1] 0.966 | [2] 0.969 | [3] 0.962 | [4] 0.965 | [5] 0.967 | [6] 0.966 | [7] 0.967 | [8] 0.959 | [9] 0.971 | [10] 0.955 | [11] 0.944 | [12] 0.971 | [13] 0.957 | [14] 0.946 | [15] 0.917 | [16] 0.917 | [17] 0.944 | [18] 0.962 | [19] 0.958 | [20] 0.971 | [21] 0.929 | [22] 0.952 | [23] 0.919 | [24] 0.968 | [25] 0.947 | [27] 0.926 | [28] 0.922 | [29] 0.938 | [30] 0.971 | [31] 0.875 | [32] 0.976 | [33] 0.957 | [34] 0.955 | [35] 0.932 | [36] 0.864 | [37] 0.951 | [38] 0.945 | [39] 0.927 | [40] 0.959 | [41] 0.897 | [42] 0.896 | [43] 0.928 | [44] 0.92 | [45] 0.959 | [46] 0.965 | [47] 0.949 | [48] 0.97 | [49] 0.965 | [50] 0.929 | [51] 0.969 | [52] 0.87 | [53] 0.964 | [54] 0.963 | [55] 0.898 | [56] 0.961 | [57] 0.938 | [58] 0.921 | [59] 0.932 | [60] 0.956 | [61] 0.969 | [62] 0.92 | [63] 0.953 | [64] 0.904 | [65] 0.966 | [66] 0.902 | [67] 0.966 | [68] 0.957 | [69] 0.955 | [70] 0.959 | [71] 0.965

CNC(=S)N/N=C\c1cc(Br)cc(Br)c1O
inactive: [8] 0.912 | locus YHR087W, strain rtc3, hits give low values 0.944 | locus YLR058C, strain SHM2 (second series), hits give low values 1 | locus YMR219W, strain ESC1, hits give low values 0.956
active: locus YAL013W, strain DEP1, hits give low values 0.794 | locus YBR229C, strain ROT2, hits give low values 0.919 | locus YCL061C, strain MRC1, hits give low values 0.861 | locus YDL134C, strain PPH21, hits give low values 0.537 | locus YDR150W, strain NUM1, hits give low values 0.755 | locus YEL061C, strain CIN8, hits give low values 0.463 | locus YGR078C, strain PAC10, hits give low values 0.912 | locus YGR229C, strain SMI1, hits give low values 0.813 | [26] 0.237 | locus YJR043C, strain POL32, hits give low values 0.814 | locus YJR075W, strain HOC1, hits give low values 0.847 | locus YKL190W, strain CNB1, hits give low values 0.36 | locus YLR039C, strain RIC1, hits give low values 0.155 | locus YLR085C, strain ARP6, hits give low values 0.139 | locus YLR262C, strain YPT6, hits give low values 0.15 | locus YML094W, strain GIM5, hits give low values 0.586 | locus YMR263W, strain SAP30, hits give low values 0.743 | locus YMR307W, strain GAS1, hits give low values 0.252 | locus YNL153C, strain GIM3, hits give low values 0.875 | locus YNL298W, strain CLA4 (second series), hits give low values 0.311 | locus YNL322C, strain KRE1, hits give low values 0.817 | locus YNR030W, strain Alg12, hits give low values 0.274 | locus YPL055C, strain LGE1, hits give low values 0.485 | locus YPL241C, strain CIN2, hits give low values 0.522 | locus YPR135W, strain CTF4, hits give low values 0.334
